SMILES strings stand for the structures. Inconclusive results are not listed. A call without a number means that no potency is given here. Active and inactive are the calls of the source. Calls follow the shape of the dose curve; as a rule, active = well fitted curve in the direction sought with a large enough effect; inconclusive = small, poorly fitted or top-dose-only effect, or another doubt; inactive = no such curve, though single readings can be large; an effect the other way counts as inactive or inconclusive.
Potency is read from the fitted curve at half-maximal effect.

Sequence of Glutathione peroxidase 1 (Homo sapiens) (P07203 whole entry, looked up): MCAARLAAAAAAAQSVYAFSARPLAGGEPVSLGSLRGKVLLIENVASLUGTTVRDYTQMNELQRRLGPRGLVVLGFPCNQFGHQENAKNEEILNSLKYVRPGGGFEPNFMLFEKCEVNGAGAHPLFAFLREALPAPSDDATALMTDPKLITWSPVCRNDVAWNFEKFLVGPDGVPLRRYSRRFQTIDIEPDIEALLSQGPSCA

Test system in one assay: not listed separately
Nature of the assay: Primary qHTS for inhibitors of nuclear receptor binding SET domain protein 2 (NSD2) in an RCH-ACV wild type WT cells (2C) (AID 1645877). Also: nearly all actives have a fitted effect of over 70% in size. To be noted: RCH-ACV (leukaemia line) NSD2 WT (2C) viability, CellTiter-Glo, 72 h; series mostly up to 44.9 µM; activity change, negative = cell killing: at the top concentration. On the technique in general: qHTS replaces the single test concentration by a dilution series.
`COCCOC(=O)N1CCN(S(=O)(=O)c2cc(F)c(Oc3ccc(Cl)cc3)c(F)c2)C(C(=O)NO)C1` (stereo unspecified): the Potency was 4.68 µM (active).

For `COc1nc(N)nc2c1ncn2C1OC(CO)C(O)C1O` (stereo unspecified), the Potency is 4.68 µM (active).

Consider `COc1ccc(COc2ccc(Cc3cnc(N)nc3N)cc2OC)cc1`, for which the “activity change, negative = cell killing” value was -32.4% (inactive).

Take `CCOC(=O)N[C@@H]1CC[C@@H]2[C@@H](C1)C[C@H]1C(=O)O[C@H](C)[C@H]1[C@H]2/C=C/c1ccc(-c2cccc(F)c2)cn1`: the Potency was 13.2 µM (active).

For `O=C(NO)c1ccc(C2=Nc3ccccc3Oc3ccccc32)cc1`, the Potency is 2.63 µM (active).

As to `O=C1CC(c2c[nH]c3ccc(F)cc23)C(=O)N1` (stereo unspecified), the “activity change, negative = cell killing” value was -16.9% (inactive).

For another assay, the target named is Glutathione peroxidase 1 (Homo sapiens) (UniProt P07203). Nature of the assay: Primary qHTS Assay for Inhibitors of Recombinant Selenoprotein Glutathione Peroxidase 1 (GPX1) (AID 1845191). Also: nearly all actives have a fitted effect of over 65% in size. To be noted: recombinant GPX1, GR-coupled NADPH fluorescence, 15 min; series mostly up to 48.8 µM; activity, negative = inhibition: at the top concentration. In short, it runs like this:
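Recombinant GPX1 (10 nM final) was preincubated with compound for 30 min at room temperature, then reacted with 1 mM GSH, 0.5 mM CHP, 0.5 mM NADPH and 100 nM glutathione reductase; NADPH fluorescence (340/450 nm) was read at 0 and 15 min.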
As for `COc1cccc(-c2c(C)n(Cc3c(F)cccc3C(F)(F)F)c(=O)n(C[C@H](NCCCC(=O)O)c3ccccc3)c2=O)c1F`, the Potency entry is “inactive”.

With `C=C1C[C@H]2C=Nc3cc(OCCCOc4cc5c(cc4OC)C(=O)N4CC(=C)C[C@H]4C=N5)c(OC)cc3C(=O)N2C1`, the outcome was inactive.

For `O=C(O)CCNc1cc(N2CCc3ccccc3CC2)nc(-c2cccnc2)n1`, the outcome was inactive.

Consider `CN1CCN(C(=O)c2ccc(-c3ccc4c(C=O)c(O)ccc4c3)s2)CC1`, for which the “activity, negative = inhibition” value was 2.26% (inactive).

On to `N=C(N)c1ccc2nc(-c3cc(CC(=O)N[C@@H](CC(=O)O)C(=O)O)cc(-c4cc(S(N)(=O)=O)ccc4O)c3O)[nH]c2c1`, for which the outcome was inactive.

Turning to `C[C@H](Nc1nc(N[C@H](C)C(F)(F)F)nc(-c2cccc(Cl)n2)n1)C(F)(F)F`, the outcome was inactive.

In the case of `O=C1OC(COc2ccccc2[N+](=O)[O-])CC1Cc1ccccc1` (stereo unspecified), the result was inactive.

Turning to `COc1cc2c(cc1OC)CN(CCc1ccc(-n3nnc(-c4cc(OC)c(OC)cc4NC(=O)c4cc(=O)c5ccccc5o4)n3)cc1)CC2`, the outcome is “inactive [at 0.4 µM]”.

For `COCCNc1cc(NC(=O)N2CCCc3cc(CN4CCN(C)CC4=O)c(C=O)nc32)ncc1C#N`, the outcome was “inactive [at 9.52 µM]”.

`N#Cc1ccnc(N2C(=O)CC[C@H]2C(=O)N(c2cncc(F)c2)C(C(=O)NC2CC(F)(F)C2)c2ccccc2Cl)c1` (stereo partly specified): the outcome was inactive.

For `CC1(N)CCN(c2cnc(-c3cccc(Cl)c3Cl)c(N)n2)CC1`, the “activity, negative = inhibition” value was 3.33% [at 27.7 µM] (inactive).

As to `O=C(O)C[C@H]1CCc2c1[nH]c1ccc(OCc3ccc(C4CCCC4)c(C(F)(F)F)c3)cc21`, the outcome was inactive.

`CCOc1ccc(Cc2cc([C@@H]3O[C@H](CO)[C@@H](O)[C@H](O)[C@H]3O)ccc2Cl)cc1`: the Potency result is “inactive”.

In the case of `COc1cc(C)[nH]c(=O)c1CN1CCc2c(Cl)cc([C@H](OC)C3COC3)c(Cl)c2C1=O`, the result was inactive.

As to `CC[C@@]1(O)C(=O)OCc2c1cc1n(c2=O)Cc2c-1nc1ccccc1c2CCNC(C)C`, the activity, negative = inhibition is -16.5% [at 4.49 µM] (inactive).

Consider `CC1(C)OC2=C(C(=O)c3ccccc3C2=O)[C@H](NCc2ccccc2)[C@@H]1O`, for which the “activity, negative = inhibition” value is -11.4% (inactive).

For the molecule `CN[C@@H](C)C(=O)N[C@H](C(=O)N1CCC[C@H]1C(=O)Nc1sc(-c2ncco2)nc1-c1ccccc1)C1CCCCC1`, the “activity, negative = inhibition” value is -0.366% (inactive).

In the case of `O=C(O)c1ccccc1-c1ccc(/C=c2\sc3nc4cc(Br)cnc4n3c2=O)o1`, the “activity, negative = inhibition” value is -21.1% [at 27.7 µM] (inactive).

Turning to `O=C(/C=C/c1ccc(/C=C/C(=O)Nc2ccc(C3=NCCN3)cc2)cc1)Nc1ccc(C2=NCCN2)cc1`, the activity, negative = inhibition was 2.37% [at 4.49 µM] (inactive).

On to `Cc1c(NC(=O)c2cc(C(N)=O)nc3cc(F)ccc23)c(C(F)(F)F)nn1Cc1ccc(C(C)(C)C)cc1`, for which the outcome was inactive.

In the case of `COC1CCC(N2C(=O)CNc3ncc(-c4ccc(C(C)(C)O)nc4)nc32)CC1` (stereo unspecified), the Potency was 4.59 µM (active).

Turning to `Cc1c(-c2c(-c3ccc(F)o3)sc3ncnc(O[C@@H](Cc4ccccc4OCc4ccnn4CC(F)(F)F)C(=O)O)c23)ccc(OCCN2CCN(C)CC2)c1Cl`, the result was inactive.

For the molecule `Cn1cc(-c2nc(N[C@@H]3CCCC[C@@H]3N)c(F)c3c2C(=O)NC3)cn1`, the outcome is “inactive [at 4.49 µM]”.

`O=C1NC(=O)/C(=C\c2ccc(-c3ccc(F)cc3)o2)S1`: the result was inactive.

For `CONC(=O)Nc1ccc(-c2sc3c(c2CN(C)Cc2ccccc2)c(=O)n(-c2ccccc2)c(=O)n3Cc2c(F)cccc2F)cc1`, the result was inactive.

Consider `Cc1[nH]cnc1CN1CCN(C(=O)N[C@@H](CC(C)C)C(=O)O)[C@@H](Cc2ccccc2)C1=O`, for which the result was inactive.

As to `O=C(O)CNC(=O)c1nc(Cl)c2ccccc2c1O`, the result was inactive.

On to `CC(C)(O)c1coc(S(=O)(=O)NC(=O)Nc2c3c(cc4c2CCC4)CCC3)c1`, for which the “activity, negative = inhibition” value was 1.84% (inactive).

Consider `Cc1nc(NC(=O)N2CCC[C@H]2C(N)=O)sc1-c1csc(C(C)(C)C)n1`, for which the result was inactive.

`C/C=C1\NC(=O)[C@H]2CSSCC/C=C\[C@H](CC(=O)N[C@H](C(C)C)C(=O)N2)OC(=O)[C@H](C(C)C)NC1=O`: the outcome was inactive.

Regarding `CC(C)[C@H]1C(=O)N[C@@H](CCCN=C(N)N)C(=O)NCC(=O)N[C@@H](CC(=O)O)C(=O)N[C@H](Cc2ccccc2)C(=O)N1C`, the Potency result was “inactive”.

As to `CC(C)n1c(=O)cc(N[C@@H](C)c2ccccc2)[nH]c1=O`, the result was inactive.

In the case of `CSC[C@H]1CN(Cc2c[nH]c3c(N)ncnc23)C[C@@H]1O`, the result was inactive.

Regarding `C=CC(=O)Nc1cccc(Oc2nc(Nc3ccc(N4CCN(C)CC4)c(F)c3)nc3[nH]ccc23)c1`, the result was inactive.

Turning to `COCCOC(=O)N1CCN(S(=O)(=O)c2cc(F)c(Oc3ccc(Cl)cc3)c(F)c2)C(C(=O)NO)C1` (stereo unspecified), the result was inactive.

Turning to `COc1nc(N)nc2c1ncn2C1OC(CO)C(O)C1O` (stereo unspecified), the “activity, negative = inhibition” value was 3.3% (inactive).

With `COc1ccc(COc2ccc(Cc3cnc(N)nc3N)cc2OC)cc1`, the “activity, negative = inhibition” value was -30.8% (inactive).

In the case of `CCOC(=O)N[C@@H]1CC[C@@H]2[C@@H](C1)C[C@H]1C(=O)O[C@H](C)[C@H]1[C@H]2/C=C/c1ccc(-c2cccc(F)c2)cn1`, the outcome was inactive.

As to `O=C(NO)c1ccc(C2=Nc3ccccc3Oc3ccccc32)cc1`, the “activity, negative = inhibition” value is -1.67% (inactive).

In the case of `O=C1CC(c2c[nH]c3ccc(F)cc23)C(=O)N1` (stereo unspecified), the result was inactive.

These data come from PubChem BioAssay (NCATS).
